What all share (experiment): yeast three-hybrid, YBZ-1, SC-Leu-His + 0.5 mM 3-AT, 4 days
Common to all, as to details: tags: N-Gal4 AD-HA kept; label: inside an RPR1-promoter hybrid RNA with tandem MS2 sites; ssRNA

The target in one experiment is PUM1 PUF domain R4-AHP (Homo sapiens, UniProt Q14671 828-1176, N971A;Q975P). Put shortly: (§1)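 The interaction score is the log change in variant frequency from input to selection. Scores were computed in log2 with a pseudocount of 1 for absent variants, using Illumina sequencing of PCR-amplified repeat regions. The input came from four days on SC-Leu and the selection from four days on SC-Leu-His + 0.5 mM 3-AT. The cells were strain YBZ-1 (LexA–MS2 coat fusion, HIS3 reporter) co-expressing Pumilio-1 PUF domain libraries and matching RNA elements from a centromeric plasmid.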

For a further experiment, the target named is PUM1 PUF domain R7-GGK (Homo sapiens, UniProt Q14671 828-1176, S1079G;N1080G;E1083K). Put shortly: as §1
The next experiment addresses PUM1 PUF domain R4-QPS (Homo sapiens, UniProt Q14671 828-1176, N971Q;H972P;Q975S). Put shortly:
as §1

In the next experiment the target is T1, PUM1 PUF domain R6-NRI (Homo sapiens, UniProt Q14671 828-1176, Y1044R;Q1047I).
T1 sequence: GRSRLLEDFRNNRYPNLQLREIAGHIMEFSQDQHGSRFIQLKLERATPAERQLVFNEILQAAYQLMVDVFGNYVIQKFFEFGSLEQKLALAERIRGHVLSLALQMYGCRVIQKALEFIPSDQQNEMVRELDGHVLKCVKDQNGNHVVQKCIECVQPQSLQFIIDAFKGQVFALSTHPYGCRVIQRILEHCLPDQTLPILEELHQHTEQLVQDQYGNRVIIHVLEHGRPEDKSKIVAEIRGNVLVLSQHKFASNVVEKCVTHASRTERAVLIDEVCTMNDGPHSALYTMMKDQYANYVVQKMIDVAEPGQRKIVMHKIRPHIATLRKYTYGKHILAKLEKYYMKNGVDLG
Put shortly: as §1

The next experiment concerns the target PUM1 PUF domain R3-SRP (Homo sapiens, UniProt Q14671 828-1176, C935S;Q939P). Put shortly: as §1
A further experiment deals with T2, PUM1 PUF domain R6-HFS (Homo sapiens, UniProt Q14671 828-1176, N1043H;Y1044F;Q1047S).
T2 sequence: T1 sequence with N216H, R217F, I220S
Put shortly:
as §1

The target of the next experiment is PUM1 PUF domain R8-RFM (Homo sapiens, UniProt Q14671 828-1176, N1122R;Y1123F;Q1126M). Put shortly: as §1
A further experiment has as its target PUM1 PUF domain R8-LYR (Homo sapiens, UniProt Q14671 828-1176, N1122L;Q1126R). In short, it runs like this: as §1
A further experiment addresses PUM1 PUF domain R3-GRH (Homo sapiens, UniProt Q14671 828-1176, C935G;Q939H). In short, it runs like this: as §1
The next experiment concerns the target PUM1 PUF domain R3-RAV (Homo sapiens, UniProt Q14671 828-1176, C935R;R936A;Q939V). In short, it runs like this: as §1
A further experiment concerns the target PUM1 PUF domain R3-RQR (Homo sapiens, UniProt Q14671 828-1176, C935R;R936Q;Q939R). Put shortly:
as §1

A further experiment deals with PUM1 PUF domain R5-HLY (Homo sapiens, UniProt Q14671 828-1176, C1007H;R1008L;Q1011Y). Put shortly: as §1
A further experiment has as its target PUM1 PUF domain R1-KIM (Homo sapiens, UniProt Q14671 828-1176, S863K;R864I;Q867M). Put shortly: as §1
Another experiment concerns the target PUM1 PUF domain R1-NWV (Homo sapiens, UniProt Q14671 828-1176, S863N;R864W;Q867V). In short, it runs like this: as §1
The target of another experiment is PUM1 PUF domain R2-IVF (Homo sapiens, UniProt Q14671 828-1176, N899I;Y900V;Q903F). Put shortly: as §1
A further experiment concerns the target PUM1 PUF domain R5-QNR (Homo sapiens, UniProt Q14671 828-1176, C1007Q;R1008N;Q1011R). In short, it runs like this: as §1
The next experiment concerns the target PUM1 PUF domain R4-EWD (Homo sapiens, UniProt Q14671 828-1176, N971E;H972W;Q975D). Put shortly:
as §1

Where a chain is given by its changes, count along the chain named.

Regarding “GGCUAGAACUAGUGGAUCCCCCGGCGCCCGGCGGCUCGAGCCCGGGUAAGUGUACAUAGUCUGCAUGCCGCCGGGCGCCAUGCCUGCAGGUCGACUCUAGAAAACAUG”, the binding signal with PUM1 PUF domain R4-AHP was 4.93 log2 enrichment (interaction score). Consider “GGCUAGAACUAGUGGAUCCCCCGGCGCCCGGCGGCUCGAGCCCGGGUAAGUUUAAAUAGUCUGCAUGCCGCCGGGCGCCAUGCCUGCAGGUCGACUCUAGAAAACAUG”, for which, in the experiment with PUM1 PUF domain R7-GGK, the binding signal is 3.4 log2 enrichment (interaction score). On to “GGCUAGAACUAGUGGAUCCCCCGGCGCCCGGCGGCUCGAGCCCGGGUAAGUGUAUAUAGUCUGCAUGCCGCCGGGCGCCAUGCCUGCAGGUCGACUCUAGAAAACAUG”, for which the binding signal with PUM1 PUF domain R4-QPS was 3.86 log2 enrichment (interaction score). With “GGCUAGAACUAGUGGAUCCCCCGGCGCCCGGCGGCUCGAGCCCGGGUAAGUGUAAAUAGUCUGCAUGCCGCCGGGCGCCAUGCCUGCAGGUCGACUCUAGAAAACAUG”, the binding signal was 1.44 log2 enrichment (interaction score) with PUM1 PUF domain R4-QPS; 4.34 log2 enrichment (interaction score) with PUM1 PUF domain R6-NRI; 5.42 log2 enrichment (interaction score) in the experiment with PUM1 PUF domain R3-SRP; 4.79 log2 enrichment (interaction score) with PUM1 PUF domain R6-HFS; 4.37 log2 enrichment (interaction score) in the experiment with PUM1 PUF domain R8-RFM; 4.3 log2 enrichment (interaction score) with PUM1 PUF domain R8-LYR. Besides, the binding signal with PUM1 PUF domain R3-GRH was 4.23 log2 enrichment (interaction score). Turning to “GGCUAGAACUAGUGGAUCCCCCGGCGCCCGGCGGCUCGAGCCCGGGUAAGUGUAAUUAGUCUGCAUGCCGCCGGGCGCCAUGCCUGCAGGUCGACUCUAGAAAACAUG”, the binding signal is 3.5 log2 enrichment (interaction score) in the experiment with PUM1 PUF domain R3-RAV, 3.88 log2 enrichment (interaction score) with PUM1 PUF domain R3-RQR and 1.56 log2 enrichment (interaction score) with PUM1 PUF domain R3-SRP. For the sequence “GGCUAGAACUAGUGGAUCCCCCGGCGCCCGGCGGCUCGAGCCCGGGUAAGUGUCAAUAGUCUGCAUGCCGCCGGGCGCCAUGCCUGCAGGUCGACUCUAGAAAACAUG”, in the experiment with PUM1 PUF domain R5-HLY, the binding signal was 3.47 log2 enrichment (interaction score). With “GGCUAGAACUAGUGGAUCCCCCGGCGCCCGGCGGCUCGAGCCCGGGUAAGUGAAAAUAGUCUGCAUGCCGCCGGGCGCCAUGCCUGCAGGUCGACUCUAGAAAACAUG”, the binding signal in the experiment with PUM1 PUF domain R6-NRI is 2.1 log2 enrichment (interaction score). For the sequence “GGCUAGAACUAGUGGAUCCCCCGGCGCCCGGCGGCUCGAGCCCGGGUAAGUGUAAAUUGUCUGCAUGCCGCCGGGCGCCAUGCCUGCAGGUCGACUCUAGAAAACAUG”, the values for the binding signal in the experiment with PUM1 PUF domain R1-KIM and with PUM1 PUF domain R1-NWV were 3.49 log2 enrichment (interaction score) and 4.33 log2 enrichment (interaction score), respectively. Consider “GGCUAGAACUAGUGGAUCCCCCGGCGCCCGGCGGCUCGAGCCCGGGUAAGUGUAAAGAGUCUGCAUGCCGCCGGGCGCCAUGCCUGCAGGUCGACUCUAGAAAACAUG”, for which the binding signal with PUM1 PUF domain R2-IVF is 4.01 log2 enrichment (interaction score). “GGCUAGAACUAGUGGAUCCCCCGGCGCCCGGCGGCUCGAGCCCGGGUAAGUGUUAAUAGUCUGCAUGCCGCCGGGCGCCAUGCCUGCAGGUCGACUCUAGAAAACAUG”: the binding signal with PUM1 PUF domain R5-QNR is 2.93 log2 enrichment (interaction score). Turning to “GGCUAGAACUAGUGGAUCCCCCGGCGCCCGGCGGCUCGAGCCCGGGUAAGUGUAGAUAGUCUGCAUGCCGCCGGGCGCCAUGCCUGCAGGUCGACUCUAGAAAACAUG”, the binding signal with PUM1 PUF domain R4-EWD is 4.33 log2 enrichment (interaction score). “GGCUAGAACUAGUGGAUCCCCCGGCGCCCGGCGGCUCGAGCCCGGGUAAGCGUAAAUAGUCUGCAUGCCGCCGGGCGCCAUGCCUGCAGGUCGACUCUAGAAAACAUG”: the binding signal with PUM1 PUF domain R8-LYR is 5.06 log2 enrichment (interaction score).

The values are drawn from paper PMC8384837, “Expanding the binding specificity for RNA recognition by a PUF domain”.
